Results on twelve compounds are retold here after PubChem BioAssay (NCATS).

Test [1] can be described thus: High-throughput drug toxicity screening in the BPDCN cell line Gen2.2 (AID 1224824; call rule not given here;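 also: cells exposed to compounds for 48 h before reading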). The note with it: Gen2.2 BPDCN cells; at 45.8 µM (top of the series). In short, it runs like this:
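Readout is ATP luminescence from Gen2.2 cells after two days of drug exposure in serum-containing medium at 37 °C. Values express percent activity, with vehicle defining full signal and 9.2 uM bortezomib defining zero.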

The nature of test [2]: High-throughput drug toxicity screening in the BPDCN cell line Cal-1 (AID 1224825; call rule not given here). The note with it: Cal-1 BPDCN cell viability, qHTS; at 45.8 µM (top of the series). The procedure, abridged:
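500 Cal-1 cells/well, RPMI + glutamine + 10% FBS (phenol red-free); cpd added by pin tool; 48 h, 37C, 5% CO2; CTG 15 min RT, lumi read. Normalised: DMSO 100%, bortezomib 9.2 uM 0%.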
(In general: qHTS replaces the single test concentration by a dilution series.)

Test [3] is described as follows: qHTS assay for measurement of the activity of small molecule inhibitors on Zika virus induced Caspase-3 activity in human astrocytoma cells (AID 1224859).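 Also: plate controls were ZIKV-infected untreated cells for no effect and uninfected cells for full effect.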 The settings on record: SNB-19 ZIKV-induced caspase-3/7, luminescence, 6 h; series mostly up to 45.7 µM. In short, it runs like this: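 A cell-based luminescent caspase-3/7 assay used SNB-19 cells infected with ZIKV (2 FFU/cell) for 6 h following 1 h compound pretreatment.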

Test [4] is described as follows: qHTS Screen of the MIPE 4.0 Collection Against Ewings Sarcoma (RDES) (AID 1259252).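 Also: 100% = DMSO-treated cells and 0% = medium-only wells without cells; nearly all actives have a fitted effect of over 35% in size.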 The note with it: RD-ES Ewing sarcoma viability, CellTiter-Glo, 48 h; series mostly up to 45.8 µM. In short, it runs like this:
(§1)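 After a 4 h attachment period in RPMI/5% FBS, cells were pin-dosed with test compounds; DMSO served as negative and 9.2 uM bortezomib (final) as positive control. Luminescent CellTiter-Glo signal at 48 h defined viability.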

Test [5] is described as follows: qHTS Screen of the MIPE 4.0 Collection Against Ewings Sarcoma (EW8) (AID 1259255).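 Also: 100% = DMSO-treated cells and 0% = medium-only wells without cells; nearly all actives have a fitted effect of over 35% in size.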 The note with it: EW8 Ewing sarcoma viability, CellTiter-Glo, 48 h; series mostly up to 45.8 µM. The procedure, abridged:
as §1

The nature of test [6]: qHTS Screen of the MIPE 4.0 Collection Against Ewings Sarcoma (TC32) (AID 1259256).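 Also: 100% = DMSO-treated cells and 0% = medium-only wells without cells; nearly all actives have a fitted effect of over 45% in size.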 The settings on record: TC32 Ewing sarcoma viability, CellTiter-Glo, 48 h; series mostly up to 45.8 µM. The procedure, abridged:
as §1

Test [7] in a line: qHTS assay to identify small molecule inhibitors of chordoma cells - UCH-1 (AID 1259355). Also: % is scaled to controls: 0 for no effect and ±100 for the full control effect; nearly all actives have a fitted effect of over 55% in size. The note with it: UCH-1 chordoma viability, CellTiter-Glo, 48 h, combination; series mostly up to 46.1 µM. In short, it runs like this: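 Seed 800 cells per well; incubate overnight at 37 C, 5% CO2. Add test compounds (15 concentrations), then the auranofin–topoisomerase-agent combination. Incubate 48hr, add CellTiter-Glo, wait 30min, read luminescence.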

Test [8] is described as follows: qHTS assay to identify small molecule inhibitors of chordoma cells - UCH-2 (AID 1259356). Also: % is scaled to controls: 0 for no effect and ±100 for the full control effect. The note with it: UCH-2 chordoma viability, CellTiter-Glo ATP luminescence, 48 h; series mostly up to 46.1 µM.
Test [9] is described as follows: qHTS assay for measurement of the activity of small molecule inhibitors on Zika virus induced Caspase-3 activity in human iPSC derived neural progenitor cells (hNPCs) (AID 1224857). Also: % of control where 0% means no effect; nearly all actives have a fitted effect of over 65% in size. The note with it: hNPCs ZIKV-induced caspase-3/7, Caspase-Glo luminescence, 6 h; series mostly up to 45.7 µM. In short, it runs like this:
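In medium with heparin 2 ug/ml and cyclopamine 2 uM, hNPCs (350 cells/well) received compound for one hour and then Zika virus at 2 FFU/cell; caspase activity was measured by Caspase-Glo 3/7 luminescence 6 h post-infection.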

Test [10] can be described thus: qHTS Screen of the MIPE 4.0 Collection Against Ewings Sarcoma (TC71) (AID 1259253).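 Also: 100% = DMSO-treated cells and 0% = medium-only wells without cells; nearly all actives have a fitted effect of over 40% in size.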 The note with it: TC71 Ewing sarcoma viability, CellTiter-Glo, 48 h; series mostly up to 45.8 µM. In short, it runs like this: as §1
Test [11] is described as follows: Immunotoxin (HA22) sensitization/mitigation study. Vehicle arm (PBS) (AID 1159510; call rule not given here). The note with it: cancer cells viability with PBS vehicle (HA22 study); series mostly up to 46.1 µM.
Test [12] in a line: Immunotoxin (SS1P) sensitization/mitigation study. Vehicle arm (DMEM) (AID 1159513; call rule not given here). The settings on record: cell viability with vehicle (DMEM); series mostly up to 46.1 µM.
The nature of test [13]: Identifying Small Molecule Inhibitors of Pancreatic Cancer Stem Cells (A2780, Spheroid) (AID 1259357).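 Also: spheroids pre-formed over 14 days in stem cell medium on hydrogel; compound exposure lasted 48 h before the ATP luminescence read; 100% = DMSO treated cells and 0% = wells without cells.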 The note with it: Potency: A2780 spheroid viability; series mostly up to 46.1 µM. The procedure, abridged:
(§2)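 Pre-formed 14-day tumor spheroids or adherent cells dosed and incubated 48 h, 37C, 5% CO2. Viability assessed by CellTiter-Glo.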

Test [14] can be described thus: Identifying Small Molecule Inhibitors of Pancreatic Cancer Stem Cells (SN12C, Adherent) (AID 1259358).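 Also: cell survival measured after 48 h of compound exposure.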 The settings on record: viability/growth inhibition; series mostly up to 46.1 µM. The procedure, abridged: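 Adherent (2D) versus sphere (3D) formats; spheres generated 14 d in SCM beforehand. Compound transferred by pin tool after 4 h, 48 h incubation, CellTiter-Glo endpoint.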

The nature of test [15]: Identifying Small Molecule Inhibitors of Pancreatic Cancer Stem Cells (SN12C, Spheroid) (AID 1259360).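 Also: 100% = DMSO-treated cells and 0% = wells without cells.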 The settings on record: Potency: SN12C spheroid viability; series mostly up to 46.1 µM. The procedure, abridged:
as §2

Test [16] can be described thus: Identifying Small Molecule Inhibitors of Pancreatic Cancer Stem Cells (Panc1, Adherent) (AID 1259362).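 Also: compound exposure lasted 48 h before the viability read; plate controls were DMSO-treated cells for no effect and cell-free media wells for full effect.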 The note with it: Potency: viability; series mostly up to 46.1 µM. The procedure, abridged: as §2

Inconclusive results are not listed. Activity calls are given as the source filed them. Unless noted, calls follow the shape of the dose curve; as a rule, active = well fitted curve in the direction sought with a large enough effect; inconclusive = small, poorly fitted or top-dose-only effect, or another doubt; inactive = no such curve, though single readings can be large; an effect the other way counts as inactive or inconclusive.

As to `CN(C)CCc1ccc(O)cc1`, the cell viability, % of control (lower = more cytotoxic) in [1] worked out at 191%. Further, the viability (% of control) in test [2] turned out to be 108%. In [3], the result was inactive. Besides, the Potency entry in test [4], in test [5], in test [6], in test [7] and in test [8] was “inactive” each time.

On to `CNCC(O)c1ccc(O)cc1` (centres undefined), for which, in [1], the cell viability, % of control (lower = more cytotoxic) came out at 145%. Moreover, the viability (% of control) in [2] was 114%. Besides, the Potency entry in test [9], in [4], in test [10], in [5], in test [6] and in [7] was “inactive” in each case. In addition, the Potency result in test [8] is “inactive”. Also, in test [3], the result was inactive.

Take `NCC(O)c1ccc(O)cc1` (centres undefined): the Potency entry in test [9], in test [7] and in [8] was “inactive” each time. Also, the outcome in [3] was inactive.

Regarding `O=c1oc2ccccc2c(O)c1C(CC(O)c1ccc(-c2ccc(Br)cc2)cc1)c1ccccc1` (centres undefined), the Potency result in test [9], in test [7] and in test [8] was “inactive” in each case. Moreover, the call in test [3] was inactive.

With `CN1C[C@H](CNC(=O)OCc2ccccc2)C[C@@H]2c3cccc4c3c(cn4C)C[C@H]21`, the Potency result in test [9], in test [7] and in test [8] was “inactive” throughout. In test [3], the call was inactive.

Take `C[C@]12CCC(=O)C(O)=C1CC[C@@H]1[C@@H]2CC[C@]2(C)C(=O)CC[C@@H]12`: the Potency result in test [11], in [12], in [9], in test [13], in test [14] and in test [15] was “inactive” in each case. In addition, the Potency result in [16] is “inactive”. Further, the result in test [3] was inactive.

`CCCC1CCCCN1` (centres undefined): the Potency entry in [9], in [7] and in test [8] was “inactive” each time. Also, the compound was called inactive in [3].

Take `CCn1cc(C(=O)O)c(=O)c2ccc(C)nc21`: the Potency entry in test [9] is “inactive”.

As for `CC(=O)[C@H]1CC[C@H]2[C@@H]3CC[C@H]4C[C@](C)(O)CC[C@]4(C)[C@H]3CC[C@]12C`, the Potency result in test [9], in test [7] and in test [8] was “inactive” each time. In addition, the result in test [3] was inactive.

Consider `O=C(O)c1ccc2[nH]cc(CCCCN3CC=C(c4ccccc4)CC3)c2c1`, for which the Potency entry in test [9], in [7] and in test [8] was “inactive” in each case. The compound was called inactive in test [3].

Turning to `c1ccc(C2CC2)c(OCC2=NCCN2)c1`, the Potency result in test [9], in test [7] and in [8] was “inactive” each time. Besides, the result in test [3] was inactive.

`CC(=O)Nc1cc([As](=O)(O)O)ccc1O`: the Potency entry in [9], in test [7] and in test [8] was “inactive” throughout. The result in test [3] was inactive.
